Assay results taken from PubChem BioAssay (Tox21).
Records with an inconclusive call do not appear. Active and inactive are the calls of the source. Calls come from the whole dose curve; as a rule, active = well fitted cell-killing curve with a large enough effect in the repeat runs; inconclusive = weak or mixed curves, or effect the other way; inactive = no such curve, though single readings can be large or run the other way. Residues, ends and D or L forms follow the SMILES beside them.

Assay: qHTS assay to identify small molecule antagonists of the vitamin D receptor (VDR) signaling pathway - cell viability counter screen (AID 743225); note: nearly all actives have a fitted effect of over 50% in size
Conditions: VDR-bla HEK293T viability, CellTiter-Glo luminescence, 16 h; series mostly up to 61 µM
Source text: U.S. Tox21 Program National Center for Advancing Translational Sciences [NCATS] NIH Chemical Genomics Center [NCGC] U.S. Environmental Protection Agency [EPA] National Institutes of Environmental Health Sciences [NIEHS] National Toxicology Program [NTP] U.S. Food and Drug Administration [FDA] Tox21 Assay Overview: The vitamin D receptor (VDR), a member of nuclear hormone receptor superfamily, plays a critical role in calcium homeostasis and bone metabolism. It is also involved in cell differentiation and growth, and thrombogenicity. To identify the compounds that inhibit VDR signaling, the VDR-UAS-bla HEK 293T cell line (Invitrogen, Carlsbad, CA, USA) containing a beta-lactamase reporter gene under the control of an upstream activator sequence (UAS) was used to screen the Tox21 10K compound library. The cytotoxicity of the Tox21 compound library against the VDR-bla cell line was tested in parallel by measuring the cell viability using CellTiter-Glo assay (Promega, Madison, WI) in the same wells.
Tox21 Assay Protocol Summary: VDR-bla cells were dispensed at 2,000 cells/5 uL of assay medium per well into black wall/clear-bottom 1536-well plates using a Multidrop Combi (Thermo Fisher Scientific, Waltham, MA) dispenser. After the assay plates were incubated at a 37C and 5% CO2 for 4 h, 23 nL of compounds dissolved in DMSO, positive controls or DMSO only was transferred to the assay plate by a Pintool station (Kalypsys, San Diego, CA), followed by addition of 1 uL of 1-alpha, 25-Dihydroxy Vitamin D3 (3 nM, final concentration in the wells) using a Bioraptr Flying Reagent Dispenser (FRD) workstation (Beckman Coulter, Indianapolis, IN). The plates were incubated at 37C and 5% CO2 for 16 h, and then 1 uL of LiveBLAzerTM B/G FRET substrate was added using a Bioraptr FRD. The plates were incubated at room temperature for 2 h and fluorescence intensity was measured by an Envision plate reader (PerkinElmer, Shelton, CT). For cell viability readout that measures cytotoxicity, 3 ul/well of CellTiter-Glo reagent was added into the assay plates using a Bioraptr FRD. After 30 min incubation at room temperature, the luminescence intensity in the plates was measured using a ViewLux plate reader (PerkinElmer).

Row | Compound | outcome
1 | O=S(=O)(O)NC1CCCCC1 | inactive
2 | OCCc1ccccc1 | inactive
3 | Nc1ccc(S(=O)(=O)Nc2nccs2)cc1 | inactive
4 | CCOc1ccc(NC(=O)CC(C)O)cc1 (stereo not given) | inactive
5 | Cc1ccc(S(=O)(=O)NC(=O)NN2CCCCCC2)cc1 | inactive
6 | Nc1ccc(O)c(C(=O)O)c1 | inactive
7 | Nc1ccn([C@H]2CC[C@@H](CO)O2)c(=O)n1 | inactive
8 | O=C(O)/C=C\C(=O)O | inactive
9 | CC(C)(Oc1ccc(C2CC2(Cl)Cl)cc1)C(=O)O (stereo not given) | inactive
10 | CC(=O)NS(=O)(=O)c1ccc(N)cc1 | inactive
11 | Nc1ccc(C(=O)O)cc1 | inactive
12 | NC(N)=NC(=O)c1nc(Cl)c(N)nc1N | inactive
13 | O=S(=O)(O)c1ccc2cc(O)ccc2c1 | inactive
14 | Oc1ccc(/C=C/c2cc(O)cc(O)c2)cc1 | inactive
15 | O=C(c1ccccc1)C(O)c1ccccc1 (stereo not given) | inactive
16 | c1ccc2[nH]ccc2c1 | inactive
17 | O=C(O)c1cccnc1 | inactive
18 | C/C=C/c1ccc(OC)cc1 | inactive
19 | Cc1cc(=O)[nH]c(=S)[nH]1 | inactive
20 | CC(=O)OCC(COC(C)=O)OC(C)=O | inactive

Row | Compound | outcome
21 | COC(=O)[C@H](Cc1ccccc1)NC(=O)[C@@H](N)CC(=O)O (H-Asp-Phe-OMe) | inactive
22 | O=c1cc[nH]c(=S)[nH]1 | inactive
23 | CNC[C@H](O)c1cccc(O)c1 | inactive
24 | CCCN(CCC)S(=O)(=O)c1ccc(C(=O)O)cc1 | inactive
25 | NS(=O)(=O)c1cc(C(=O)O)c(NCc2ccco2)cc1Cl | inactive
26 | NC(=O)NC1NC(=O)NC1=O (stereo not given) | inactive
27 | Cn1c(=O)c2[nH]cnc2n(C)c1=O | inactive
28 | CCCCCCCCCCCCCCCC(=O)O | inactive
29 | CCCCC(CC)COC(=O)/C=C/c1ccc(OC)cc1 (stereo not given) | inactive
30 | Cn1cc[nH]c1=S | inactive
31 | N=C(N)c1ccc(OCCCCCOc2ccc(C(=N)N)cc2)cc1 | inactive
32 | CCCC(O)C(CC)CO (stereo not given) | inactive
33 | COc1c2occc2cc2ccc(=O)oc12 | inactive
34 | COc1ccc2[nH]cc(CCNC(C)=O)c2c1 | inactive
35 | O=C(c1ccccc1)c1ccccc1 | inactive
36 | Cc1cn([C@H]2C[C@H](N=[N+]=[N-])[C@@H](CO)O2)c(=O)[nH]c1=O | inactive
37 | O=C(O)CCCCC(=O)O | inactive
38 | C1N2CN3CN1CN(C2)C3 | inactive
39 | O=C(O)CS | inactive
40 | O=C1CN(/N=C/c2ccc([N+](=O)[O-])o2)C(=O)N1 | inactive
